For seven compounds, outcome and AC50 results are on record in PubChem BioAssay (EPA / NIEHS).

Test [1] can be described thus: ACEA_ER_80hr: ACEA Biosciences xCELLigence Real-Time Cell Analysis on Estrogen Receptor Agonism for Proliferation (AID 2282667; active = hit-call score of the fitted dose curve at least 0.9, where 1 is the maximum). Conditions: T47D proliferation, impedance (xCELLigence), 80 h. In short, it runs like this: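 Real-time electrical impedance tracked growth of the human breast line T47D, with the 80 h post-dosing value used. Dosing spanned eight 1:4 steps down from a 100 uM final top concentration, run in duplicate.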

The nature of test [2]: ATG_CRE_CIS: Attagene CIS-FACTORIAL HepG2 Assay for human cAMP Responsive Element (CRE) binding protein 3 (AID 2282926). Conditions: HepG2 CRE cis-reporter, Attagene multiplexed mRNA; actives raise or lower the signal. In short, it runs like this: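 Human liver HepG2, transient MRTU transfection, 24 h compound exposure. Total RNA → oligo(dT) RT → PCR → 6-FAM primer extension → HpaI cut → CE. Activity called both directions vs DMSO.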

Test [3] concerns the target CCAAT/enhancer-binding protein beta (Homo sapiens) (UniProt P17676). Description: ATG_C_EBP_CIS: Attagene CIS-FACTORIAL HepG2 Assay for human CCAAT/Enhancer Binding Protein (C/EBP) beta (AID 2282927). The conditions noted are these: HepG2 Attagene cis-factorial transcription factor reporter; actives raise or lower the signal. In short, it runs like this:
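HepG2 transiently transfected with multiplexed reporter units under cis-regulatory promoters reporting endogenous C/EBPb activity. After 24 h exposure, reporter mRNA assayed by RT-PCR, fluorescent labelling, HpaI digestion and capillary electrophoresis; bidirectional fitting versus DMSO.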

A short description of test [4]: ATG_CMV_CIS: Attagene CIS-FACTORIAL HepG2 Assay for human CMV (Internal Marker) (AID 2282928).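 Note: endpoint acts as a background internal control marker rather than a target.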 The conditions noted are these: HepG2 CMV promoter reporter, transcription factor profiling; actives raise or lower the signal. An outline of the steps:
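Endogenous transcription factor activity read in HepG2 via transfected cis-promoter reporter units. After 24 h dosing, reporter mRNA measured by RT-PCR/capillary electrophoresis; gain or loss of signal fit relative to DMSO.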

Test [5] can be described thus: ATG_DR4_LXR_CIS: Attagene CIS-FACTORIAL HepG2 Assay for human Liver X Receptor (LXR), DR4 submotif (AID 2282929). The conditions noted are these: HepG2 Attagene DR4 cis-reporter, mRNA transcription; actives raise or lower the signal. In short, it runs like this:
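Fluorescence intensity of labelled reporter cDNA fragments, separated by capillary electrophoresis, gives the signal. HepG2 cells bearing cis-regulated reporter constructs were treated 24 h; activity fitted bidirectionally relative to DMSO negative control.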

For test [6], the target named is Aryl hydrocarbon receptor (Homo sapiens) (UniProt P35869). Description: ATG_Ahr_CIS: Attagene CIS-FACTORIAL HepG2 Assay for human Aryl Hydrocarbon Receptor (Ahr) (AID 2282930). The conditions noted are these: HepG2 AhR cis-factorial reporter transcription; actives raise or lower the signal. An outline of the steps:
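HepG2 cells transiently transfected with cis-element-driven multiplexed reporter units; endogenous AhR activity read as reporter mRNA 24 h after dosing, via RT-PCR, 6-FAM labelling, HpaI digestion and capillary electrophoresis. Bidirectional fit relative to DMSO.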

Test [7] can be described thus: ATG_AP_1_CIS: Attagene CIS-FACTORIAL HepG2 Assay for human Activator Protein 1 (AP-1) (AID 2282931). The conditions noted are these: HepG2 Attagene cis-factorial AP-1 reporter mRNA; actives raise or lower the signal. In short, it runs like this: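 Multiplexed HepG2 reporter assay, 24 h dosing. mRNA induction detected by RT-PCR plus capillary electrophoresis. Activity fitted in both directions against DMSO.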

Test [8] in a line: ATG_AP_2_CIS: Attagene CIS-FACTORIAL HepG2 Assay for human Activator Protein 2 (AP-2) (AID 2282932). Conditions: HepG2 AP-2 cis-reporter, Attagene transcription factor profiling; actives raise or lower the signal. An outline of the steps: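 HepG2 cells transiently transfected with cis-element reporter units and exposed for 24 h. Reporter mRNA measured by RT-PCR, FAM labelling, HpaI digestion and capillary electrophoresis. Changes in either direction fitted relative to DMSO.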

The nature of test [9]: ATG_BRE_CIS: Attagene CIS-FACTORIAL HepG2 Assay for human Bone Morphogenetic Protein (BMP) Response Element (BRE) (AID 2282933). Conditions: HepG2 BMP response element reporter, Attagene transcription factor profiling; actives raise or lower the signal. In short, it runs like this:
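HepG2 cells transiently transfected with CIS reporter units (endogenous TF activity, BMP response element), dosed 24 h. Reporter mRNA quantified by RT-PCR, fluorescent labelling and capillary electrophoresis; bidirectional fit vs DMSO baseline.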

Test [10] addresses Transcription factor E2F1 (Homo sapiens) (UniProt Q01094). The test is described as follows: ATG_E2F_CIS: Attagene CIS-FACTORIAL HepG2 Assay for human E2F Transcription Factor 1 (AID 2282935). Conditions: HepG2 Attagene cis-reporter, E2F reporter RNA transcripts; actives raise or lower the signal. In short, it runs like this: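 Endogenous E2F1 activity read through cis-promoter reporter units transfected into HepG2. After 24 h compound treatment, reporter mRNA measured by RT-PCR, HpaI digestion and capillary electrophoresis. Bidirectional fit versus DMSO.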

Test [11] in a line: ATG_E_Box_CIS: Attagene CIS-FACTORIAL HepG2 Assay for human Enhancer Box (E-box) (AID 2282936). The conditions noted are these: HepG2 E-box cis-reporter transcription, actives raise or lower the signal. An outline of the steps:
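HepG2 cells transiently transfected with multiplexed cis-element reporter units, dosed 24 h; reporter mRNA quantified by RT-PCR, 6-FAM labelling, HpaI digestion and capillary electrophoresis. E-box (USF1) signal fitted bidirectionally vs DMSO.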

Test [12] can be described thus: ATG_M_61_CIS: Attagene CIS-FACTORIAL HepG2 Assay for M61 Transcription Factor (Internal Marker) (AID 2282937). Conditions: HepG2 Attagene CIS-FACTORIAL M61 internal marker reporter; actives raise or lower the signal. In short, it runs like this:
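Endogenous transcription factor activity in HepG2 is read through transiently transfected cis-element reporter units. After 24 h dosing, RNA undergoes reverse transcription, PCR and primer extension with 6-FAM before capillary electrophoresis; DMSO-referenced bidirectional fit.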

A short description of test [13]: ATG_EGR_CIS: Attagene CIS-FACTORIAL HepG2 Assay for human Early Growth Response 1 (EGR1) (AID 2282938). The conditions noted are these: HepG2 Attagene CIS-FACTORIAL EGR reporter mRNA; actives raise or lower the signal. An outline of the steps: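 Activity is taken as induction or loss of reporter mRNA versus DMSO, fitted bidirectionally. Transcripts from cis-regulated reporter units in transiently transfected HepG2 were measured after 24 h by RT-PCR with capillary electrophoresis.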

The nature of test [14]: ATG_M_19_CIS: Attagene CIS-FACTORIAL HepG2 Assay for M19 Transcription Factor (Internal Marker) (AID 2282939). Conditions: HepG2 Attagene CIS-FACTORIAL M19 internal marker reporter; actives raise or lower the signal. In short, it runs like this:
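HepG2 cells transiently transfected with cis-regulated multiplexed reporter units, dosed 24 h. Reporter mRNA quantified by RT-PCR and capillary electrophoresis; internal background marker fitted bidirectionally versus DMSO.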

Test [15] can be described thus: ATG_ERE_CIS: Attagene CIS-FACTORIAL HepG2 Assay for Estrogen Response Element (ERE) (AID 2282940). The conditions noted are these: HepG2 ERE cis-reporter, Attagene RNA transcript; actives raise or lower the signal. In short, it runs like this: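 HepG2 cells transiently transfected with multiplexed cis-element reporter units, measuring endogenous transcription factor activity; ERE reporter mRNA quantified after 24 h exposure by RT-PCR, fluorescent labelling, HpaI digestion and capillary electrophoresis. Bidirectional change versus DMSO.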

Test [16] is described as follows: ATG_Ets_CIS: Attagene CIS-FACTORIAL HepG2 Assay for human Erythroblast Transformation Specific (ETS) (AID 2282941). The conditions noted are these: HepG2 ETS cis-reporter transcription, actives raise or lower the signal. In short, it runs like this:
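Steps: transfect HepG2 with multiple reporter units; treat compound 24 h; isolate RNA, DNase-treat, reverse-transcribe; PCR-amplify, label with 6-FAM, digest with HpaI; separate by capillary electrophoresis. Activity fitted both directions versus DMSO.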

Test [17] concerns the target Hepatocyte nuclear factor 3-beta (Homo sapiens) (UniProt Q9Y261). The test is described as follows: ATG_FoxA2_CIS: Attagene CIS-FACTORIAL HepG2 Assay for human Forkhead box A2 (FOXA2) (AID 2282942). The conditions noted are these: HepG2 cis-reporter transcription factor activity, 24 h; actives raise or lower the signal. In short, it runs like this: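 Reporter transcript induction is measured by fluorescence after capillary electrophoresis of RT-PCR products from HepG2 cells exposed 24 h. Cis-regulated reporter units report endogenous factor activity; curves fitted both directions against DMSO.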

A short description of test [18]: ATG_FoxO_CIS: Attagene CIS-FACTORIAL HepG2 Assay for human Forkhead box O (FoxO) (AID 2282943). The conditions noted are these: HepG2 Attagene cis-reporter, FoxO element, mRNA; actives raise or lower the signal. In short, it runs like this: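 HepG2 cells transiently transfected with cis-element-driven reporter units report endogenous FoxO activity. After 24 h chemical exposure, reporter mRNA quantified by RT-PCR, fluorescent labeling, HpaI digestion and capillary electrophoresis; bidirectional fit versus DMSO.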

Test [19] can be described thus: ATG_GATA_CIS: Attagene CIS-FACTORIAL HepG2 Assay for human GATA Binding Protein (AID 2282944). The conditions noted are these: HepG2 GATA cis-element reporter, Attagene multiplex mRNA; actives raise or lower the signal. In short, it runs like this: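 HepG2 cells transiently transfected with multiplexed cis-element reporter units measure endogenous GATA activity; after 24 h compound exposure, reporter mRNA quantified by RT-PCR and capillary electrophoresis. Changes fitted in both directions vs DMSO.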

Results filed as inconclusive are left out. Calls of active or inactive are those of the source. Rule for the calls, unless noted: active = hit-call score of the fitted dose curve at least 0.9, where 1 is the maximum; inactive = score below 0.9.

Hepatocyte nuclear factor 3-beta (Homo sapiens), sequence (Q9Y261 whole entry, looked up): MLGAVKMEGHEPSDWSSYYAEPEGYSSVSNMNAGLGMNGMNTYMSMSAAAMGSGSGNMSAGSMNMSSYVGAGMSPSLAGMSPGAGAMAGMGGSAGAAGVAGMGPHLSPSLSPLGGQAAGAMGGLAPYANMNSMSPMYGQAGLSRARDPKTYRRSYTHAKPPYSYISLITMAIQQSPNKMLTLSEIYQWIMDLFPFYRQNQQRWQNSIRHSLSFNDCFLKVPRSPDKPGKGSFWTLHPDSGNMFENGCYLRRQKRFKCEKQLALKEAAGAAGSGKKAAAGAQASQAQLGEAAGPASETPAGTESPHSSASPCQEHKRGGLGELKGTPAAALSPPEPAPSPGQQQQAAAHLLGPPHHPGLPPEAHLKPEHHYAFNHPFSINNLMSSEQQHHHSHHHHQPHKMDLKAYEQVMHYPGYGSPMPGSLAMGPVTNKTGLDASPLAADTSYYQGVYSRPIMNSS
Transcription factor E2F1 (Homo sapiens), sequence (Q01094 whole entry, looked up): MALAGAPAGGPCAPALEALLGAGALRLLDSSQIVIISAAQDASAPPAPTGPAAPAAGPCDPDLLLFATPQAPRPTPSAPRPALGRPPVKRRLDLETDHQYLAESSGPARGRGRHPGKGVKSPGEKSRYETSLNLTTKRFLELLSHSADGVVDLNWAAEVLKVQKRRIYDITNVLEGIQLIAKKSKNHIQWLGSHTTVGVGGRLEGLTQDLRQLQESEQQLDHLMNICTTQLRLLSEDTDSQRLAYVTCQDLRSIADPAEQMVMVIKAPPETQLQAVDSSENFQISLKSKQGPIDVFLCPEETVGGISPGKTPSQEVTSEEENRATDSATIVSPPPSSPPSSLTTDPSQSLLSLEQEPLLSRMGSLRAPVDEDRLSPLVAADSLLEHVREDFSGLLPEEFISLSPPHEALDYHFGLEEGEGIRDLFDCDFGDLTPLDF
Aryl hydrocarbon receptor (Homo sapiens), sequence (P35869 whole entry, looked up): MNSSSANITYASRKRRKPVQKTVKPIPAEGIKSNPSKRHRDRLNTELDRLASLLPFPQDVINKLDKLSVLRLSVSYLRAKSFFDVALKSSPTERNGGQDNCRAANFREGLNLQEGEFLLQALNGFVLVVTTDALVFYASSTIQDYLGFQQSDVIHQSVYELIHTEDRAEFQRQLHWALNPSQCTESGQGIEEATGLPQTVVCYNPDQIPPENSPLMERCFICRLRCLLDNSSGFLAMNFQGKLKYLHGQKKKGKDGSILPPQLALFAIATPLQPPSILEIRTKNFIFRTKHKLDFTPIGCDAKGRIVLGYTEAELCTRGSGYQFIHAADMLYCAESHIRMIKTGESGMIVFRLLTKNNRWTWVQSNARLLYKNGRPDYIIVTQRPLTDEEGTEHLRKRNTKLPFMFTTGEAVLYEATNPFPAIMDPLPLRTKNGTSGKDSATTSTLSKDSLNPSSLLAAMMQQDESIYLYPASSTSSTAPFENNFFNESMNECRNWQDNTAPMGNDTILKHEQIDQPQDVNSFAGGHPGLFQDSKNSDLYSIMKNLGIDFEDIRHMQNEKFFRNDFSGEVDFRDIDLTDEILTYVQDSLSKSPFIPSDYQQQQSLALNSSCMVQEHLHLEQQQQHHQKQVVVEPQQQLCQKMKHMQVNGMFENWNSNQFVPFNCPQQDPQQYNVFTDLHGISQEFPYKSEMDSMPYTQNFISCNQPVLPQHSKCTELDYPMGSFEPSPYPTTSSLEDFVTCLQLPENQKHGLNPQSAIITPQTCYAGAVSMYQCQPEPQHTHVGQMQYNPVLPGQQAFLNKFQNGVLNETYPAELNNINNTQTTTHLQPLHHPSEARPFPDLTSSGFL
CCAAT/enhancer-binding protein beta (Homo sapiens), sequence (P17676 whole entry, looked up): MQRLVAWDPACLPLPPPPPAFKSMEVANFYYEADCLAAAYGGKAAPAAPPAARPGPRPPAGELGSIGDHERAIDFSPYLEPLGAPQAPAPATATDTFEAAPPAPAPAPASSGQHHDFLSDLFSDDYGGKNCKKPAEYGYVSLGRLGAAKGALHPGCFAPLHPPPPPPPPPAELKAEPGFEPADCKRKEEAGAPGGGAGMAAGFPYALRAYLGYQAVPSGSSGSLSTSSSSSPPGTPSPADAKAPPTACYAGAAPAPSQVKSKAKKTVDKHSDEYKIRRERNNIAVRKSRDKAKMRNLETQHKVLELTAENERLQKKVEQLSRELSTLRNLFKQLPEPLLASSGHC

With `NC(=O)C(F)(F)C(F)(F)C(F)(F)C(F)(F)C(F)(F)C(F)(F)C(F)(F)F`, the outcome in [1], in test [2], in test [3], in [4], in test [5] and in test [6] was inactive. In addition, the compound was classed as inactive in [7], in [8], in test [9], in test [10], in [11] and in test [12]. Moreover, the call in [13], in [14], in [16], in test [17], in [18] and in test [19] was inactive. Further, the AC50 – broadly, the concentration giving half of the maximal activity seen – in test [15] is 16 µM (active).
Turning to `COC(F)(C(F)F)C(F)(F)F` (stereo not drawn), the compound was classed as inactive in test [1], in test [2], in test [3], in test [4], in test [5] and in [6]. Moreover, the compound was called inactive in test [7], in test [8], in test [9], in test [10], in [11] and in test [12]. Further, the compound was classed as inactive in [13], in [14], in [15], in test [16], in [17] and in test [18]. Also, the compound was called inactive in test [19].
As to `CNS(=O)(=O)C(F)(F)C(F)(F)C(F)(F)C(F)(F)C(F)(F)C(F)(F)C(F)(F)C(F)(F)F`, the result in [1], in test [2], in test [3], in test [4], in [5] and in [6] was inactive. Further, the call in test [8], in [9], in test [10], in test [11], in [12] and in test [13] was inactive. In addition, the outcome in test [14], in [15], in test [16], in test [17], in [18] and in test [19] was inactive. The AC50 in test [7] is 13.7 µM (active).
Take `CC1=CC2C3C=CC(C3)C2C1C` (stereo not drawn): the outcome in [1], in test [2], in [4], in test [5], in test [6] and in [7] was inactive. The compound was called inactive in test [8], in test [9], in test [11], in test [12], in [13] and in test [14]. Moreover, the compound was called inactive in test [15], in [16], in [17], in test [18] and in test [19]. The AC50 in test [3] was 100 µM (active); in test [10], 29.9 µM (active).
Consider `Cc1cnccn1`, for which the call in test [1], in [2], in test [3], in test [4], in [5] and in [7] was inactive. For the same compound, the result in [8], in test [9], in test [10], in [11], in [12] and in test [13] was inactive. The outcome in test [14], in test [15], in test [16], in test [17], in test [18] and in [19] was inactive. For the same compound, the AC50 in test [6] is 0.0965 µM (active).
As to `Cc1cc(C)c(O)c(C(C)(C)C)c1`, the compound was called inactive in [1], in [2], in test [3], in test [5], in test [6] and in test [7]. Also, the result in test [8], in test [9], in test [10], in test [11], in test [12] and in test [13] was inactive. Moreover, the compound was classed as inactive in test [14], in test [15], in test [16], in test [17], in test [18] and in [19]. In addition, in test [4], the AC50 is 100 µM (active).
With `CCCCC(CC)COC(=O)c1ccc(N(C)C)cc1` (stereo not drawn), the compound was classed as inactive in test [1], in test [2], in test [3], in test [6], in test [8] and in [10]. For the same compound, the outcome in test [11], in test [12], in test [13], in [14], in [16] and in test [17] was inactive. Moreover, the outcome in test [18] and in [19] was inactive. Also, the AC50 in [4] is 53.9 µM (active); in test [5], 64.7 µM (active); in [7], 61.7 µM (active); in test [9] it was 46.7 µM (active); in [15], 9.36 µM (active).
